Reference: PubChem BioAssay (NCATS)
“And” between values parts separate entries of the source, which are not always exact repeats. Equal entries are not always repeated. Values without a mark were called inactive. Results filed as inconclusive are left out. Where a call stands in place of a potency, no number is given. The source made the active and inactive calls. Unless noted, calls come from the whole dose curve; as a rule, active = well fitted curve in the direction sought with a large enough effect; inconclusive = small, poorly fitted or top-dose-only effect, or another doubt; inactive = no such curve, though single readings can be large; an effect the other way counts as inactive or inconclusive.

Legend:
[1] = Cell Viability - HUV-EC-C (AID 542);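 note: cells exposed to compound for 40 hours; nearly all actives have a fitted effect of over 35% in size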
Procedure, shortened: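 Concentration-dependent ATP loss in HUV-EC-C cells is the measure. Exposure lasts 40 hr at 37 °C; luminescence follows CellTiter-Glo addition, and Hill fits give AC50.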

[2] = Cell Viability - Mesenchymal (AID 546); conditions: mesenchymal cells viability, qHTS; activity change, negative = cytotoxicity: at 91.7 µM (top of the series);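 note: cells exposed to compound for 40 hours before reading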
Procedure, shortened: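 In this qHTS cytotoxicity format, glomerulus-derived human mesenchymal kidney cells received compound for 40 hr, then luciferase-based ATP quantitation. Concentration-response data were fitted with the Hill equation.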

[3] = Cellular Toxicity (caspase-3) Jurkat (AID 655); conditions: Jurkat caspase-3 activation, luminescence; caspase-3 activation: at 92.2 µM (top of the series), DMSO = 0%, tamoxifen = 100%;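 note: cells exposed to compound for 16 h at 37 °C before reading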
Procedure, shortened: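 qHTS in human Jurkat T-cell leukemia line: 16 hr compound treatment at 37 °C, caspase-3/7 activity measured by Caspase-Glo luminescence. AC50 derived from Hill equation.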

[4] = Cellular Toxicity (caspase-3) HUV-EC-C (AID 656)
Procedure, shortened: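 Concentration-dependent caspase 3/7 induction was assessed in HUV-EC-C cells exposed for 16 hours. Data scaled between DMSO and tamoxifen (100 uM) controls.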

[5] = Cellular Toxicity (caspase-3) SHSY5Y (AID 657)
Procedure, shortened: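 Readout: caspase-cleaved peptide-aminoluciferin substrate driving luciferase light in SH-SY5Y neuroblastoma cells after 16 h treatment. Response normalized to DMSO and 10 uM staurosporine controls.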

[6] = Cellular Toxicity (caspase-3) MRC-5 (AID 659)
Procedure, shortened: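 Apoptosis readout in MRC-5 cells: luciferase light generated after caspase 3/7 cleaves a peptide-aminoluciferin substrate, measured post 16 hr compound incubation at 37 °C.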

[7] = Cellular Toxicity (caspase-3) Mesangial (AID 660);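 note: combined caspase 3 and 7 activity read by Caspase-Glo luminescence; cells exposed to compound for 16 h before the caspase read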
Procedure, shortened: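 AC50 values come from Hill-equation fits of caspase 3/7 activation, measured as Caspase-Glo luminescence in human glomerular mesangial cells exposed to compound for 16 h at 37 °C; 100% set by 100 uM tamoxifen.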

[8] = Cellular Toxicity (caspase-3) SK-N-SH (AID 661)
Procedure, shortened: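 Apoptosis readout in SK-N-SH neuroblastoma: Caspase-Glo 3/7 luminescence following 16 hr treatment in complete culture medium. Normalization used DMSO and 10 uM staurosporine controls.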

[9] = Cellular Toxicity (caspase-3) N2a (AID 665);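 note: compound exposure lasted 16 h at 37 °C before readout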
Procedure, shortened: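 Concentration-response qHTS: compound-induced caspase-3/7 luminescence in N2a cells (16 h, 37 °C), relative to DMSO and 10 uM staurosporine controls; AC50 obtained using the standard Hill equation.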

[10] = Cellular Toxicity (caspase-3) NIH 3T3 (AID 666)
Procedure, shortened: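 Activity: caspase-3/7 induction, NIH 3T3 cells, 16 hr treatment at 37°C, luminescent Caspase-Glo detection; AC50 via Hill equation.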

[11] = Cellular Toxicity (caspase-3) Renal Proximal Tubule (AID 667); conditions: Potency: caspase-3 activation;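 note: cells exposed to compound for 16 hours at 37 °C before detection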
Procedure, shortened: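 Caspase-Glo 3/7 read-out, rat primary kidney proximal tubule cells. Compound exposure 16 h, 37 °C; detection after 1 h at RT. Activity scaled to DMSO and 10 uM staurosporine.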

[12] = Cell Viability - LYMP1-002 - Assay at 16 hr (AID 948); note: potency is the fitted concentration of half-maximal effect
Procedure, shortened: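 In this qHTS, lymphoblastoid LYMP1-002 cells (human) receive compounds for 16 hr at 37 C. Viability is taken from CellTiter-Glo ATP luminescence, and AC50 derives from standard Hill fits.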

[13] = MultiTox-Fluor Cytotoxicity Assay - LYMP1-003 - Dead Cells (AID 961); note: nearly all actives have a fitted effect of over 70% in size; note: potency is the fitted concentration of half-maximal effect
Procedure, shortened: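 Dead-cell protease release, detected as bis-AAF-R110 fluorescence at 485/520 nm, was measured in LYMP1-003 cells after 16 h compound treatment at 37 C. AC50 values came from Hill-modeled qHTS curves normalized to DMSO (0%) and 15 uM tetraoctylammonium bromide (100%).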

[14] = Cell Viability - LYMP1-003 - Assay at 24 hr (AID 963)
Procedure, shortened: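 The lymphoblastoid line was treated with titrated compounds for 24 hours, and viable cell number estimated from luciferase-based ATP luminescence.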

[15] = Cell Viability - LYMP2-003 (AID 965);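 note: cells exposed to compounds for 24 h before reading; nearly all actives have a fitted effect of over 50% in size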; note: potency is the fitted concentration of half-maximal effect
Procedure, shortened: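 qHTS, human lymphoblastoid line, 2500 cells/well, complete medium. 24 h drug, 37 C. ATP-based luminescent readout; Hill-fit AC50.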

[16] = Cell Viability - LYMP2-026 (AID 989);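 note: cells exposed to compound for 24 h at 37 °C; nearly all actives have a fitted effect of over 50% in size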; note: potency is the fitted concentration of half-maximal effect
Procedure, shortened: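 Acute toxicity screen in complete culture medium, with 24 hr compound exposure at 37 C. Viability read as cellular ATP via luciferase reaction, with tetraoctylammonium bromide (6.4pM to 92 uM) as positive control.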

[17] = Cell Viability - LYMP1-002 - Assay at 24 hr (AID 993)
Procedure, shortened: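 Viability was judged from intracellular ATP using a luciferase read-out, following a 24-hour compound incubation at 37 C of lymphoblastoid cells seeded at 2500 per well. Concentration-response data were fitted to the Hill equation for AC50.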

[18] = qHTS Assay for Identification of Small Molecule Inducers of Hypoxia Response (AID 2120; active = well fitted curve in the direction sought with a large enough effect in the signal ratio, with a control signal flat, not every such curve was filed as active; the % refers to the signal ratio; note: potency is the fitted concentration of half-maximal effect)
Procedure, shortened: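 HRE-bla ME-180, 2500 cells/well, 0.5% dialyzed FBS medium; cpd titration, 17 h 37 degrees C; CCF4 2.5 h RT; Ex 405, Em 460/530 ratio -> %Activity, AC50.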

[19] = biological target: Peroxisome proliferator-activated receptor alpha (Homo sapiens) (UniProt Q07869); assay: qHTS assay for small molecule agonists of the peroxisome proliferator-activated receptor alpha (PPARalpha) signaling pathway (AID 651778); conditions: PathHunter PPARalpha complementation, chemiluminescence, 6 h; max response: stronger effect = higher value
Procedure, shortened: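 Cells plated at 2,000/well and held overnight at 37 C, 5% CO2, then compound added by pin tool for 6 hr; after PathHunter detection reagent and 60 min at room temperature, chemiluminescence from enzyme complementation was read.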

[20] = qHTS assay for cell viability of the p53RE-bla HCT-116 cell line (AID 743292); note: nearly all actives have a fitted effect of over 55% in size
Procedure, shortened: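 ATP-based luminescent viability (CellTiter-Glo, 30 min RT) after 16 h compound treatment at 37 C of p53RE-bla HCT-116 cells, seeded at 4,000 cells/well and rested 5 h before dosing.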

Sequence of Peroxisome proliferator-activated receptor alpha (Homo sapiens) (Q07869 whole entry, looked up): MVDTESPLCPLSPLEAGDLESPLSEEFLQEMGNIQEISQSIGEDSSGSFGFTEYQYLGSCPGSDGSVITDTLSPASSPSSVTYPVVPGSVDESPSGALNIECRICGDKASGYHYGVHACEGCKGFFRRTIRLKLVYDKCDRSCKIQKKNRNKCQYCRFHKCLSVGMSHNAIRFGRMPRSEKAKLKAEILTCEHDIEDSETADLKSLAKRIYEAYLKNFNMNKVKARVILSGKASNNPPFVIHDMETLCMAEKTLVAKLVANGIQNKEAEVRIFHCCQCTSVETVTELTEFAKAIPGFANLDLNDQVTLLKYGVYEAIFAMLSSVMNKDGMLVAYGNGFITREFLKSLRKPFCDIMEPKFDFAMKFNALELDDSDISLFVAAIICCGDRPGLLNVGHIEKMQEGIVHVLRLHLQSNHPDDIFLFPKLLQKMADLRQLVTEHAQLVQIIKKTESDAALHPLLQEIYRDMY

Compound	Potency [1]	Potency [2]	Potency [3]	Potency [4]	Potency [5]	outcome [6]	outcome [7]	outcome [8]	outcome [9]	outcome [10]	Potency [11]	Potency [12]	Potency [13]	Potency [14]	Potency [15]	Potency [16]	Potency [17]	Potency [18]	max response [19]	Potency [20]
CC(=O)c1ccc(Cl)c(Cl)c1Cl	inactive	inactive	inactive	inactive	inactive	inactive	inactive	inactive	inactive	inactive	inactive	inactive	inactive	inactive	inactive	inactive	inactive	inactive	-0.114%	inactive
Cc1cc2nc(N)sc2cc1C	–	–	inactive	inactive	inactive	inactive	inactive	inactive	inactive	–	–	inactive	inactive	inactive	inactive	inactive	inactive	inactive	-4.39%	inactive
C=Cc1cccc(C)c1	inactive	inactive	inactive	inactive	inactive	inactive	inactive	inactive	inactive	inactive	inactive	inactive	inactive	inactive	inactive	inactive	inactive	inactive	-4.17%	inactive
c1ccc(CSCc2ccccc2)cc1	inactive	inactive	inactive	inactive	inactive	inactive	inactive	inactive	inactive	inactive	inactive	inactive	inactive	inactive	inactive	inactive	inactive	inactive	-0.51%	inactive
Cc1c2ccccc2c(C)c2c1ccc1ccccc12	–	inactive	inactive	inactive	inactive	inactive	inactive	inactive	inactive	inactive	inactive	inactive	39.8 µM (active)	inactive	inactive	inactive	inactive	44.7 µM (active)	2.82% and -0.29%	inactive
Brc1cc(Br)c(Oc2cc(Br)c(Br)cc2Br)cc1Br	inactive	inactive	inactive	inactive	inactive	inactive	inactive	inactive	inactive	inactive	inactive	inactive	inactive	inactive	inactive	inactive	inactive	inactive	-1.94%	inactive
Cc1c(N)cccc1Cl	inactive	inactive	inactive	inactive	inactive	inactive	inactive	inactive	inactive	inactive	inactive	inactive	inactive	inactive	inactive	inactive	inactive	inactive	-2.61%	inactive
C=CC(=O)OCCCCCCOC(=O)C=C	inactive	–	inactive	inactive	inactive	inactive	inactive	–	inactive	inactive	inactive	39.8 µM (active)	31.6 µM (active)	–	39.8 µM (active)	39.8 µM (active)	–	inactive	0.65% and -0.822%	inactive
OCC(CBr)(CBr)CBr	inactive	inactive	inactive	inactive	inactive	inactive	inactive	inactive	inactive	inactive	inactive	inactive	inactive	inactive	inactive	inactive	inactive	inactive	1.63%	inactive
CCCCC(CC)COP(=O)(OCC(CC)CCCC)OCC(CC)CCCC (stereo unspecified)	inactive	inactive	inactive	inactive	inactive	inactive	inactive	inactive	inactive	inactive	inactive	inactive	inactive	inactive	inactive	inactive	inactive	inactive	-6.02%	inactive
CC(C)(C)C(=O)C1C(=O)c2ccccc2C1=O	inactive	inactive	inactive	inactive	inactive	inactive	inactive	inactive	inactive	inactive	inactive	inactive	inactive	inactive	inactive	inactive	inactive	inactive	0.134%	inactive
